BAZ2B inh: qHTS Assay for Inhibitors of BAZ2B; AlphaScreen BAZ2B-H3K14Ac peptide displacement; Bromodomain adjacent to zinc finger domain protein 2B (Homo sapiens), Q9UIF8; Potency, µM (highest dose often 114 µM), inactives show at the highest dose activity change, negative = inhibition, most hits filed as inhibitors; actives 4.4% (n = 360,000); further: potency means the concentration at half of the fitted maximal effect; on the % scale 0 is the no-effect control and ±100 the full control effect; nearly all actives have a fitted effect of over 60% in size
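Multi-concentration screen (max 110 uM) measuring displacement of acetylated histone H3 peptide from BAZ2B by AlphaScreen, using 50 nM protein, 50 nM peptide and 10 ug/mL streptavidin donor plus Ni-chelate acceptor beads.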
JMJD2A Tudor inh: qHTS Assay for Inhibitors of JMJD2A-Tudor Domain; Potency, µM (highest dose often 114 µM), for the others: top-dose activity change, negative = inhibition, actives largely listed as inhibitors; Lysine-specific demethylase 4A (Homo sapiens), O75164; actives 4.4% (n = 390,000); AlphaScreen JMJD2A-Tudor / H3K4me3 peptide binding; further: potency means the concentration at half of the fitted maximal effect; on the % scale 0 is the no-effect control and ±100 the full control effect; nearly all actives have a fitted effect of over 50% in size
HP1b chromo inh: HTS for Inhibitors of HP1-beta Chromodomain Interactions with Methylated Histone Tails | Potency, µM (doses to about 114 µM), inactives show at the top dose activity change, negative = inhibition, actives largely listed as inhibitors | Chromobox protein homolog 1 (Homo sapiens), P83916 | actives 0.56% (n = 390,000) | AlphaScreen HP1-beta / biotin-H3K9me3 peptide binding; further: potency means the concentration at half of the fitted maximal effect; nearly all actives have a fitted effect of over 70% in size
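HP1-beta protein (50 nM final) preincubated 30 min at room temperature with biotinylated H3(1-18)K9me3 peptide (50 nM) in PBS pH 7.4, 0.01% Tween-20, then compound added for 30 min. AlphaScreen streptavidin donor/nickel chelate acceptor beads (10 ug/mL final), 30 min dark, luminescence read.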
PI5P4Ka inh: qHTS for Inhibitors of phosphatidylinositol 5-phosphate 4-kinase (PI5P4K); actives 1.2% (n = 330,000); PI5P4Kalpha enzyme, ADP-Glo luminescence, 60 min; hits give low values; Phosphatidylinositol 5-phosphate 4-kinase type-2 alpha (Homo sapiens), P48426; max response, %; active means max response of -50% or lower; inconclusive means between -30% and -50%; inactive means -30% or higher; further: value at the top dose of about 77 µM; on the % scale 0 is the no-effect control and ±100 the full control effect
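Reactions run in 0.038 M HEPES pH 7.4, 0.28 mM EGTA, 0.1% CHAPS and 5% DMSO, with PI5P4Kalpha, substrate, compound and 5 microM ATP final, one hour at room temperature. Readout is ADP-Glo luminescence.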
G9a inh: qHTS Assay for Inhibitors of Histone Lysine Methyltransferase G9a. AID 504332, 2011. Potency, µM (series often up to 102 µM), without a hit: top-dose activity, negative = inhibition, actives largely listed as inhibitors. actives 8.8% (n = 350,000). Histone-lysine N-methyltransferase EHMT2 (Homo sapiens), Q96KQ7. G9a H3K9 monomethylation, AlphaScreen, 2 h; further: potency means the concentration at half of the fitted maximal effect; on the % scale 0 is the no-effect control and ±100 the full control effect; nearly all actives have a fitted effect of over 75% in size
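Compounds were preincubated with 20 nM G9a for 15 min, after which biotinylated H3K9 peptide (500 nM) and SAM (20 uM) started a 2 h room-temperature reaction. Monomethylated product was quantified by antibody-based AlphaScreen chemiluminescence.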
L3MBTL1 inh: qHTS Assay for the Inhibitors of L3MBTL1; Lethal(3)malignant brain tumor-like protein 1 (Homo sapiens), Q9Y468; AlphaScreen L3MBTL1–H3K9me1 peptide binding; Potency, µM (top dose mostly 57.1 µM), for inactives: at the highest dose activity, negative = inhibition, usual class: inhibitors; actives 0.66% (n = 230,000); AID 485360, 2010; further: potency means the concentration at half of the fitted maximal effect; on the % scale 0 is the no-effect control and ±100 the full control effect; nearly all actives have a fitted effect of over 60% in size
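L3MBTL1 (50 nM) pre-complexed 30 min with biotinylated H3(1-15)K9me1 peptide (75 nM), then compounds added for 30 min at room temperature; AlphaScreen streptavidin donor/nickel chelate acceptor beads (10 ug/mL final) read after 30 min dark incubation.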
* = called active by the depositor; ? = inconclusive; . = no result shown; [ ] = remark or other dose. This is a sample that favours compounds with a hit; in the whole collection about 11% have one here. Unless noted, the call rests on the fitted dose curve; in most records, active means well fitted inhibition curve with a large enough effect; inconclusive means small, poorly fitted or top-dose-only effect; inactive means no such curve, though single readings can be large or run the other way.

SMILES	BAZ2B inh	JMJD2A Tudor inh	HP1b chromo inh	PI5P4Ka inh	G9a inh	L3MBTL1 inh
CC1(c2ccccc2)CC(c2ccccc2)=Nc2ccccc2N1 (stereo not drawn)	?	-18.9%	7.4%	2.8	.	-3.7%
CCC(=O)N1CCc2cc(CNC(=O)c3cccc(N(C)C)c3)ccc21	?	-33.3%	-23.4%	.	-10.8%[59 µM]	.
CCOCCCNC(=O)/C(C#N)=C/c1cc(C)c(O)c(C)c1	-8.1%	-12.3%	52.7%	0.9	-49.7%	6.5%
COc1ccc(-c2ccc(OC)c(C3C4C=CCC(C)C4C(=O)N3Cc3ccccc3)c2)cc1 (stereo not drawn)	.	-27.6%	20.4%	.	.	.
Cc1[nH]c(=O)[nH]c(=O)c1/C=N/NC(=O)[C@H](C)N	50.1µM*	56.2µM*	32.5%	-27.7	?	?
N/C(=N\OC(=O)c1cc(Br)ccc1Cl)c1ccccn1	2.5%	12.7%	51.2%	-6.3	56.2µM*	14.2%
O=C1/C(=C/c2ccc(O)c(O)c2)SC(=S)N1Nc1ccccc1	3.55µM*	10µM*	7.08µM*	-60.7*	10µM*	.
COc1cc(O)c(C(CCN2CCN(c3ccccc3)CC2)c2ccc3c(c2)OCO3)c(OC)c1 (stereo not drawn)	10µM*	17.8µM*	-28.1%	-1.9	?	.
CCOC(=O)CN1c2ccccc2NC(=O)CC1C (stereo not drawn)	-0.4%	-24.6%	47.6%	8.0	44.7µM*	-0.3%
COc1cc(O)c(C(CCN2CCN(c3ccccc3)CC2)c2cc(OC)c(OC)c(OC)c2)c(OC)c1 (stereo not drawn)	?	39.8µM*	?	6.0	-21.9%[59 µM]	.
O=C(c1ccc(-c2ccccc2Cl)o1)N1CCN(c2ccccc2O)CC1	?	?	-17.0%	0.2	17.8µM*	-18.6%
Cc1ccc(C)c(C(=O)N2CCC(c3nc4c(nnn4Cc4ccccc4)c(=O)[nH]3)CC2)c1	-0.3%	-14.4%	47.7%	.	-3.1%[59 µM]	.
CCCc1cc(-c2n[nH]c(=S)n2-c2cccc(C)c2)cs1	?	?	-9.6%	1.7	3.55µM*	-23.8%
CCn1c(SCC(=O)NCc2ccc3c(c2)OCO3)nnc1-c1ccncc1	-11.5%	-11.7%	30.3%	-5.7	-49.6%	2.2%
Cc1ccc(C)c(N2CCN(C(=O)C3CCC(CNS(=O)(=O)c4ccc(Br)s4)CC3)CC2)c1 (stereo not drawn)	-0.9%	-13.7%	24.8%	.	4.4%[59 µM]	.
CN(C)c1ccc(C(C(=O)NC2CCCCC2)N(Cc2ccco2)C(=O)c2snc(C(N)=O)c2N)cc1 (stereo not drawn)	39.8µM*	?	?	-5.5	?	.
COc1cc(OC)c(NS(=O)(=O)c2cc3c(cc2C)N(C(C)=O)CCO3)cc1Cl	-12.2%	-14.1%	2.7%	.	-28.9%[59 µM]	.
Cc1cc(S(=O)(=O)Nc2ccc3c(c2)n(C)c(=O)n3C)ccc1F	?	-13.3%	26.7%	-3.0	-10.3%	.
CSc1ccccc1C(=O)Nc1cc2c(cc1C(=O)O)OCCCO2	-27.1%	22.4µM*	1.4%	-1.2	2.82µM*	.
CON(C)S(=O)(=O)c1cccc(C(=O)Nc2ccc(S(=O)(=O)NC3=NCCCCC3)cc2)c1	7.8%	-4.1%	10.9%	3.7	50.1µM*	-12.3%
Nc1nnc(SCC(=O)Nc2sc3c(c2C(=O)c2ccccc2)CCCC3)s1	?	?	?	?	?	-8.5%
Cc1ccc(S(=O)(=O)N/N=C/c2cc([N+](=O)[O-])ccc2O)cc1[N+](=O)[O-]	?	?	-14.1%	-10.7	50.1µM*	-27.5%
CC(=O)c1ccc(Nc2nc3c(S(=O)(=O)c4ccccc4)nnn3c3ccc(Cl)cc23)cc1	-1.9%	-18.9%	12.6%	.	1.8%[59 µM]	.
O=C(Cn1cc2c(n1)CCCC2)Nc1cc(C(F)(F)F)ccc1Cl	3.4%	-0.7%	21.0%	.	3.2%[59 µM]	.
O=C(N/N=C/c1ccc(N2CCOCC2)o1)c1cccc(C(F)(F)F)c1	0.8%	?	-2.0%	.	8.91µM*	7.0%
COc1cccc(CCNC(=O)c2c(O)nc3ccccn3c2=O)c1	-2.0%	-2.5%	34.1%	.	-4.8%[59 µM]	.
